In PubChem BioAssay (EPA / NIEHS) one finds outcome and AC50 data, which are given here for three compounds.

SMILES strings stand for the structures. The source made the active and inactive calls. Rule for the calls: active = hit-call score of the fitted dose curve at least 0.9, where 1 is the maximum; inactive = score below 0.9.

The target of test [1] is Bile acid receptor (Homo sapiens) (UniProt Q96RI1). Kind of test: ATG_IR1_CIS: Attagene CIS-FACTORIAL HepG2 Assay for human Nuclear Receptor Subfamily 1 Group H Member 4 (NR1H4), IR1 submotif (AID 2282946). To be noted: IR1 reporter transcription, actives raise or lower the signal. A digest of the protocol: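 Fluorescence of capillary-separated, HpaI-digested RT-PCR reporter products gave IR1-element mRNA induction in HepG2 cells 24 h after dosing. Endogenous transcription factors drove the cis-regulated reporters; activity was fitted bidirectionally against DMSO.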
Chain of Bile acid receptor (Homo sapiens) (Q96RI1 whole entry, looked up): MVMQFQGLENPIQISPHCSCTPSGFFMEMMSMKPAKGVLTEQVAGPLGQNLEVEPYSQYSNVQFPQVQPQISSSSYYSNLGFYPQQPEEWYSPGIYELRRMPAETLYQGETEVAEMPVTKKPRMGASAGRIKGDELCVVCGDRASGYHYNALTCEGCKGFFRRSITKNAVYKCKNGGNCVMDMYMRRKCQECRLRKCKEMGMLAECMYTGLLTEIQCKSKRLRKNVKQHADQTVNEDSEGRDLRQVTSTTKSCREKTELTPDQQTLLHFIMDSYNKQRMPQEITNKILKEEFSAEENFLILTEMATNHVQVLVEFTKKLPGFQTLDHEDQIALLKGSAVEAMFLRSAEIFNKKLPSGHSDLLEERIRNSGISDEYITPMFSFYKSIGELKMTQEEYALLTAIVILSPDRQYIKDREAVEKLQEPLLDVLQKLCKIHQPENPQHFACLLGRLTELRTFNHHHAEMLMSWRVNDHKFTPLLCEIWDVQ

Test [2] is described as follows: ATG_GRE_CIS: Attagene CIS-FACTORIAL HepG2 Assay for human Glucocorticoid Response Elements (GRE) (AID 2282947). To be noted: HepG2 GRE cis-reporter, Attagene multiplex mRNA; actives raise or lower the signal. A digest of the protocol:
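Read-out: fluorescent reporter-transcript fragments separated by capillary electrophoresis after RT-PCR. Transiently transfected HepG2 cells carrying cis-element-driven reporter units were dosed for 24 h; gain or loss of signal fitted against DMSO control.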

A short description of test [3]: ATG_ISRE_CIS: Attagene CIS-FACTORIAL HepG2 Assay for human Interferon Regulatory Factor 1 (IRF1) binding to an Interferon-Stimulated Response Element (ISRE) (AID 2282948). The following applies: HepG2 ISRE cis-reporter (Attagene), mRNA transcription readout; actives raise or lower the signal. In short, it runs like this:
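Endogenous transcription factor activity read as reporter transcript abundance via RT-PCR and capillary electrophoresis. HepG2 cells transiently transfected, 24 h chemical exposure. Gain or loss fitted against DMSO baseline.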

Test [4] in a line: ATG_M_32_CIS: Attagene CIS-FACTORIAL HepG2 Assay for M32 Transcription Factor (Internal Marker) (AID 2282949).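 Note: background control marker of the multiplexed CIS panel rather than a real target.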 The following applies: HepG2 Attagene cis-factorial M32 reporter, mRNA; actives raise or lower the signal. A digest of the protocol:
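Using DMSO as baseline, bidirectional curve fits were applied to reporter mRNA signals. These came from transiently transfected HepG2 cells exposed for 24 h, with RNA analysed by RT-PCR, FAM primer extension, HpaI digestion and CE.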

Test [5] can be described thus: ATG_M_06_CIS: Attagene CIS-FACTORIAL HepG2 Assay for M06 Transcription Factor (Internal Marker) (AID 2282950). The following applies: HepG2 Attagene CIS-FACTORIAL M06 internal marker reporter; actives raise or lower the signal. A digest of the protocol: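 One of many multiplexed endpoints: HepG2 reporter mRNA after 24 h dosing, detected by RT-PCR and capillary electrophoresis fluorescence; gain or loss of signal analysed against DMSO.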

In test [6] the target is Hypoxia-inducible factor 1-alpha (Homo sapiens) (UniProt Q16665). Kind of test: ATG_HIF1a_CIS: Attagene CIS-FACTORIAL HepG2 Assay for human Hypoxia Inducible Factor 1 (HIF1A) (AID 2282951). To be noted: HepG2 Attagene cis-factorial HIF1a reporter transcription; actives raise or lower the signal. In short, it runs like this:
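In this multiplexed cell assay, HepG2 cells bearing transfected cis reporters are dosed for 24 h and reporter mRNA is read by RT-PCR plus capillary electrophoresis; signal increases and decreases are both scored against DMSO.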

Test [7] concerns the target Hepatocyte nuclear factor 6 (Homo sapiens) (UniProt Q9UBC0). Kind of test: ATG_HNF6_CIS: Attagene CIS-FACTORIAL HepG2 Assay for human Hepatocyte Nuclear Factor 6 (HNF6) (AID 2282952). To be noted: HepG2 Attagene cis-factorial HNF6 reporter transcription; actives raise or lower the signal. In short, it runs like this: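 Activity values derive from bidirectional fitting against DMSO of reporter mRNA levels, measured by capillary electrophoresis of labelled RT-PCR products from HepG2 cells exposed 24 h.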

Test [8] has as its target Heat shock factor protein 1 (Homo sapiens) (UniProt Q00613). Kind of test: ATG_HSE_CIS: Attagene CIS-FACTORIAL HepG2 Assay for human Heat Shock Transcription Factor 1 (HSE) (AID 2282953). To be noted: HepG2 HSE cis-reporter, Attagene RNA transcription; actives raise or lower the signal. In short, it runs like this:
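Using HepG2 with transfected cis-driven reporter constructs, compound effects on endogenous factor activity are scored as reporter mRNA change at 24 h. Detection: RT-PCR, HpaI digestion, capillary electrophoresis; bidirectional fitting to DMSO.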

The nature of test [9]: ATG_MRE_CIS: Attagene CIS-FACTORIAL HepG2 Assay for human Metal Responsive Element (MRE) (AID 2282954). The following applies: HepG2 MRE cis-reporter transcription, Attagene multiplex; actives raise or lower the signal. A digest of the protocol:
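RT-PCR/capillary electrophoresis readout of reporter mRNA, 24 h post-dosing, in HepG2 cells transfected with multiplexed cis-regulated reporter constructs. Gain or loss of signal fitted bidirectionally against DMSO baseline.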

Test [10] in a line: ATG_PBREM_CIS: Attagene CIS-FACTORIAL HepG2 Assay for human Phenobarbital-responsive Enhancer Module (PBREM) (AID 2282955). To be noted: HepG2 PBREM cis-reporter, Attagene multiplexed transcription; actives raise or lower the signal. A digest of the protocol: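 After a 24 h incubation with test chemical, transfected HepG2 cells yield total RNA; reporter-specific RT-PCR products are fluorescently labelled, HpaI-digested and resolved by capillary electrophoresis against ROX size standards.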

The target of test [11] is Paired box protein Pax-6 (Homo sapiens) (UniProt P26367). Kind of test: ATG_Pax6_CIS: Attagene CIS-FACTORIAL HepG2 Assay for human Paired Box 6 (PAX6) (AID 2282956). To be noted: HepG2 CIS-FACTORIAL PAX6 reporter transcription, RNA readout; actives raise or lower the signal. A digest of the protocol:
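Read-out is reporter transcript level, measured by RT-PCR with fluorescent primer extension and capillary electrophoresis after 24 h dosing of transfected HepG2 cells. Activity in either direction fitted relative to DMSO control.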

The nature of test [12]: ATG_PXRE_CIS: Attagene CIS-FACTORIAL HepG2 Assay for human Pregnane X Receptor Element (PXRE) (AID 2282957). To be noted: HepG2 Attagene CIS-FACTORIAL PXRE reporter, mRNA; actives raise or lower the signal. A digest of the protocol: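 Fluorescent capillary electrophoresis of amplified reporter cDNA gave the signal, collected 24 h after dosing HepG2 cells that held transfected cis-element reporter constructs.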

Test [13] can be described thus: ATG_PPRE_CIS: Attagene CIS-FACTORIAL HepG2 Assay for human Peroxisome Proliferator-activated Response Element (PPRE) (AID 2282958). The following applies: HepG2 PPRE cis-element reporter, Attagene transcription factor profiling; actives raise or lower the signal. In short, it runs like this: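 Multiplexed reporter transcription units under cis-regulatory promoters were transfected into HepG2 cells to capture endogenous factor activity. A 24 h incubation preceded RNA isolation and fluorescent RT-PCR fragment analysis.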

Test [14] in a line: ATG_RORE_CIS: Attagene CIS-FACTORIAL HepG2 Assay for human RAR-related Orphan Receptor Element (RORE) (AID 2282959). The following applies: HepG2 Attagene cis-factorial RORE reporter, mRNA; actives raise or lower the signal. In short, it runs like this:
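Fluorescence intensity of reporter-specific cDNA fragments, separated by capillary electrophoresis, gives the signal. Source: HepG2 liver cells transiently transfected with cis-element reporters and exposed 24 h; DMSO-normalized bidirectional fit.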

Test [15] addresses Transcription factor Sp1 (Homo sapiens) (UniProt P08047). Kind of test: ATG_Sp1_CIS: Attagene CIS-FACTORIAL HepG2 Assay for human Specificity Protein 1 (Sp1) (AID 2282961). The following applies: HepG2 Sp1 cis-reporter transcription, actives raise or lower the signal. A digest of the protocol: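 Sp1-driven reporter mRNA, read as capillary electrophoresis fluorescence after RT-PCR, in transiently transfected HepG2 cells dosed for 24 h; signal change in either direction relative to DMSO.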

A short description of test [16]: ATG_SREBP_CIS: Attagene CIS-FACTORIAL HepG2 Assay for human Sterol Regulatory Element Binding (SREBP) (AID 2282962). The following applies: HepG2 Attagene cis-factorial SREBP reporter, mRNA; actives raise or lower the signal. A digest of the protocol: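 Endogenous SREBP activity read as cis-element-driven reporter transcript in transiently transfected HepG2, 24 h post-dosing; quantified via RT-PCR plus capillary electrophoresis of fluorescent fragments. Gain or loss of signal fitted relative to DMSO baseline.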

For test [17], the target named is Signal transducer and activator of transcription 3 (Homo sapiens) (UniProt P40763). Kind of test: ATG_STAT3_CIS: Attagene CIS-FACTORIAL HepG2 Assay for human Signal Transducer and Activator of Transcription 3 (STAT3) (AID 2282963). To be noted: HepG2, Attagene cis-factorial STAT3 reporter transcription; actives raise or lower the signal. A digest of the protocol: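 Readout: fluorescent reporter mRNA fragments resolved by capillary electrophoresis. Setup: HepG2 transfected with MRTUs reporting endogenous transcription-factor activity, dosed 24 h. Gain or loss of signal fitted bidirectionally against DMSO control.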
Chain of Signal transducer and activator of transcription 3 (Homo sapiens) (P40763 whole entry, looked up, the tested form may be a part): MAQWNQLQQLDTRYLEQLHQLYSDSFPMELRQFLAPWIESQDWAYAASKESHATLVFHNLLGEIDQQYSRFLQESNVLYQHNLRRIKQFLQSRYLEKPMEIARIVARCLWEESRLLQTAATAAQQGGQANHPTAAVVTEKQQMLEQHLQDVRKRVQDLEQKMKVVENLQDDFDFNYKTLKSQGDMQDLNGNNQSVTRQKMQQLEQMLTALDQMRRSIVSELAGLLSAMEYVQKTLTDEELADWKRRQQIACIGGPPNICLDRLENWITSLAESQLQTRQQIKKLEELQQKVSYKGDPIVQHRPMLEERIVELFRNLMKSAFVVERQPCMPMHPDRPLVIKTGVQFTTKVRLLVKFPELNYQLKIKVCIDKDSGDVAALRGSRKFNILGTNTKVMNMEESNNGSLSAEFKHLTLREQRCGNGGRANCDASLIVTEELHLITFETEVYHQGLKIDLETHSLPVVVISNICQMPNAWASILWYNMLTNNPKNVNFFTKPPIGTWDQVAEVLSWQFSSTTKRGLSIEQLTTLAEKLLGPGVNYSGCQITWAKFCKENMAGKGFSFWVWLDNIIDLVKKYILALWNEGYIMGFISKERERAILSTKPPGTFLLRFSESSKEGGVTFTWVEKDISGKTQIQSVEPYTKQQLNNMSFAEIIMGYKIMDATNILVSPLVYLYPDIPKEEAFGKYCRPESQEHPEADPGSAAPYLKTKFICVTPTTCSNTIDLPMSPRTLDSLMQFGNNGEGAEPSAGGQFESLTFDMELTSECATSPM

Test [18] is described as follows: ATG_TA_CIS: Attagene CIS-FACTORIAL HepG2 Assay for human TA Basal Promoter (AID 2282964). To be noted: HepG2 Attagene CIS-factorial TA basal promoter reporter; actives raise or lower the signal. A digest of the protocol:
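Transient MRTU transfection of HepG2 preceded 24 h compound exposure. Reporter mRNA levels were then read by RT-PCR with capillary electrophoresis, and this background-control endpoint was fitted bidirectionally to DMSO.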

The nature of test [19]: ATG_TCF_b_cat_CIS: Attagene CIS-FACTORIAL HepG2 Assay for human T-Cell-Factor with beta-catenin (TCF/b-cat) (AID 2282965). To be noted: HepG2 TCF/beta-catenin cis-reporter transcription, actives raise or lower the signal. In short, it runs like this: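 Cells of the HepG2 line carry transiently transfected reporter units whose promoters respond to endogenous factors. Twenty-four hours post-dosing, reporter mRNA induction is measured by fluorescent RT-PCR and capillary electrophoresis, with DMSO as baseline.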

Test [20] can be described thus: ATG_Sox_CIS: Attagene CIS-FACTORIAL HepG2 Assay for human SRY-box transcription factor (SOX) (AID 2282960). To be noted: HepG2 Attagene cis-factorial SOX reporter, mRNA; actives raise or lower the signal. In short, it runs like this: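 After 24 h of chemical treatment, transfected HepG2 reporter cells are lysed for total RNA. Transcript levels come from RT-PCR with labelled primer extension and capillary electrophoresis, analysed bidirectionally versus DMSO.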

Chain of Paired box protein Pax-6 (Homo sapiens) (P26367 whole entry, looked up): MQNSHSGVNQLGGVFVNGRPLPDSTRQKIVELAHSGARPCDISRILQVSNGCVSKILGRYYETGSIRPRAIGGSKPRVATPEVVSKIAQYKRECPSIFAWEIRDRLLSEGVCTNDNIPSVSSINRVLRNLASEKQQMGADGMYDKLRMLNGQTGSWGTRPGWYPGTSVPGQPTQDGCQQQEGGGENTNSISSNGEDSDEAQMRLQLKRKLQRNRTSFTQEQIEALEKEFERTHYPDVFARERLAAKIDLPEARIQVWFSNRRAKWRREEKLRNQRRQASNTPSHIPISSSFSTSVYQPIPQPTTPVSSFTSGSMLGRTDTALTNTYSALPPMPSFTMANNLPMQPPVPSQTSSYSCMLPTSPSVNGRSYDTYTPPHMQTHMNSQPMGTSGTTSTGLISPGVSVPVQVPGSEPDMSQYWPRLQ
Chain of Hypoxia-inducible factor 1-alpha (Homo sapiens) (Q16665 whole entry, looked up): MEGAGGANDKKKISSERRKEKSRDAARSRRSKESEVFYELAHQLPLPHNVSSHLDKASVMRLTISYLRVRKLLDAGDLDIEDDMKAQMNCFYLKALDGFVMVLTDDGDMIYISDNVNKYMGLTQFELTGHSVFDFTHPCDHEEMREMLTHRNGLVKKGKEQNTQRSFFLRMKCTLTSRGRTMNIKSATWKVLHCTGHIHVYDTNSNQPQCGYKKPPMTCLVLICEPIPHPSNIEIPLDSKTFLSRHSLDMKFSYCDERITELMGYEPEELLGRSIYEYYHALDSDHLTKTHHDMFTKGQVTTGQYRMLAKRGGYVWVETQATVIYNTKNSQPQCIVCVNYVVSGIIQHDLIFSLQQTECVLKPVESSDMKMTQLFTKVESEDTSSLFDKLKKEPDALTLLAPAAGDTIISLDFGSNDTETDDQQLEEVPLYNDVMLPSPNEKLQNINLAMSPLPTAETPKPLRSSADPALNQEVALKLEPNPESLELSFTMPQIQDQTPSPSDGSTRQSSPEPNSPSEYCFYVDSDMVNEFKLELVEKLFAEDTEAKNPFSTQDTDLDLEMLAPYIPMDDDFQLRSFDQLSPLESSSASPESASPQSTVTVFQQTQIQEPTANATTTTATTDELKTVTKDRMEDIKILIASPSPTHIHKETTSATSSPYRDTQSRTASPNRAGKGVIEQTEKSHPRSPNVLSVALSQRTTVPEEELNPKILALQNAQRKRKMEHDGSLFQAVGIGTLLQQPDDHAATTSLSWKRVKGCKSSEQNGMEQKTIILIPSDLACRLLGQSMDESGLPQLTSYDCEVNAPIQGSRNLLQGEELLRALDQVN
Chain of Heat shock factor protein 1 (Homo sapiens) (Q00613 whole entry, looked up): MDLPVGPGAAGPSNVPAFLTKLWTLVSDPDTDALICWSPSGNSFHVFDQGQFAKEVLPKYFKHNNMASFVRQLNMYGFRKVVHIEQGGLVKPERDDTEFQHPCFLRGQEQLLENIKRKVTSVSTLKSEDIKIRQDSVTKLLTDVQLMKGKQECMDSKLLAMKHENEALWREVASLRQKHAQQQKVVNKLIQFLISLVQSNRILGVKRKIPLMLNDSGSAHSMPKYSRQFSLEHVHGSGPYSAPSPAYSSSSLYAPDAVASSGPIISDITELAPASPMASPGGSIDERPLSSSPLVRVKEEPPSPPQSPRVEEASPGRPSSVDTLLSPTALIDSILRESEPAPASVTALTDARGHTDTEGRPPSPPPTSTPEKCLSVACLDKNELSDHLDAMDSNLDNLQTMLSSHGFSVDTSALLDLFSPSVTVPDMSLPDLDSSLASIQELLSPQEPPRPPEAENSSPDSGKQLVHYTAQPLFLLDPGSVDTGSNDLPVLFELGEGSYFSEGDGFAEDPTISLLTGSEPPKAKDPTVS
Chain of Hepatocyte nuclear factor 6 (Homo sapiens) (Q9UBC0 whole entry, looked up): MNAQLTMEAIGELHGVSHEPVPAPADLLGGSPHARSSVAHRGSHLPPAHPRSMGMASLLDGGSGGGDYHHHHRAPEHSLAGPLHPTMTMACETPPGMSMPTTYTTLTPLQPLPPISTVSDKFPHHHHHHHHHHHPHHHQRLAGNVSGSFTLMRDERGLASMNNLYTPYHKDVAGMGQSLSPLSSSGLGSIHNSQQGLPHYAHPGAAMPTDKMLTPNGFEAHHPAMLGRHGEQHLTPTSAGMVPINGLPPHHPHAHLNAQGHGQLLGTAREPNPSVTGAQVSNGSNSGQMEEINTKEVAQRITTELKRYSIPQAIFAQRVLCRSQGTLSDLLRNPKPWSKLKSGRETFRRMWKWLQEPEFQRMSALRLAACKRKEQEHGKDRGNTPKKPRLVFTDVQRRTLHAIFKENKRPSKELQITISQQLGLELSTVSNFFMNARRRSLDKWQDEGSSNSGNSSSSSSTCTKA
Chain of Transcription factor Sp1 (Homo sapiens) (P08047 whole entry, looked up): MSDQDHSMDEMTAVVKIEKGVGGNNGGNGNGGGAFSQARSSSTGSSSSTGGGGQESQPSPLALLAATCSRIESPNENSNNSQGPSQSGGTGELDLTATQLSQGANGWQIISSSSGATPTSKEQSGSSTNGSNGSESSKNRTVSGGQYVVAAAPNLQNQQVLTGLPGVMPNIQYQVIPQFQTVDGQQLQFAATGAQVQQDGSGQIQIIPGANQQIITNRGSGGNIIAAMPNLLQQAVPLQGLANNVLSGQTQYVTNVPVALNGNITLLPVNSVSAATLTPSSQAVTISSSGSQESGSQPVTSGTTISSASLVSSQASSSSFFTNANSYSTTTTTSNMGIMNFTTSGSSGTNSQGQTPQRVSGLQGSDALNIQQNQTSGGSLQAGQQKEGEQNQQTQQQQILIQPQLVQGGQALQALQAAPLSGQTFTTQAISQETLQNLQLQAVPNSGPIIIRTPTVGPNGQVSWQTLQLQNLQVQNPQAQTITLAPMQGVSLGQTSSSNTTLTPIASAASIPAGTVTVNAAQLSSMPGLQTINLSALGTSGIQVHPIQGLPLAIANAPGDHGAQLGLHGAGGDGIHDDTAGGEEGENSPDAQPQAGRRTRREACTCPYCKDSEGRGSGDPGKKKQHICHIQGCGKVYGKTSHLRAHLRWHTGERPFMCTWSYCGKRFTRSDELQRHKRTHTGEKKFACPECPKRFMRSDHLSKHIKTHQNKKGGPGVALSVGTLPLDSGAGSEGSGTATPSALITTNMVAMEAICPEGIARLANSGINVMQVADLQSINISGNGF

Regarding `O=C(O)c1ccc(O)cc1`, the compound was classed as inactive in test [1], in [2], in [3], in test [4], in [5] and in [6]. Moreover, the outcome in test [7], in [8], in test [9], in test [10], in test [11] and in [12] was inactive. Also, the outcome in [13], in test [14], in test [15], in [16], in [17] and in [18] was inactive. Besides, the call in [19] was inactive.

Regarding `CCc1ncc(C)[nH]1`, the call in test [1], in test [2], in [3], in test [4], in test [5] and in [6] was inactive. Moreover, the compound was called inactive in test [7], in [8], in [9], in test [10], in test [11] and in test [12]. In addition, the compound was called inactive in test [13], in [14], in [20], in test [15], in test [16] and in [17]. Also, the compound was called inactive in test [18].

Turning to `CCCCCC(C=O)=Cc1ccccc1`, the call in test [1], in [2], in test [4], in test [5], in test [6] and in test [7] was inactive. Further, the call in [9], in test [10], in [11], in [14], in test [20] and in test [15] was inactive. The outcome in [16], in [17], in test [18] and in test [19] was inactive. Also, the half-maximal activity concentration (AC50) in test [3] is 160 µM (active); in test [8], 173 µM (active); in [12] it was 24.5 µM (active); in test [13], 26.5 µM (active).
